Values without a mark were called inactive. How the calls were made is not given here.

Sequence of Pantothenate synthetase (Mycobacterium tuberculosis (strain ATCC 25618 / H37Rv)) (P9WIL5 whole entry, looked up): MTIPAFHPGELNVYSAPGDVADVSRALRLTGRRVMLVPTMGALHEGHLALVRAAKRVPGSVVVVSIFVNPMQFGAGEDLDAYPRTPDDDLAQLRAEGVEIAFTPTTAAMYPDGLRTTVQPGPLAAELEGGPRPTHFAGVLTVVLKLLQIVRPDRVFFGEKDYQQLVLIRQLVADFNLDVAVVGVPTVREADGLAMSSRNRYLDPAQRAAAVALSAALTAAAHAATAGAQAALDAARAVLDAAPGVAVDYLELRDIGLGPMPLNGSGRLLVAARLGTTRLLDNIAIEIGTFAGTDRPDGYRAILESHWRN

This test has as its target Pantothenate synthetase (Mycobacterium tuberculosis (strain ATCC 25618 / H37Rv)) (UniProt P9WIL5). The test can be described thus: Recombinant Mtb pantothenate synthetase (PanC) inhibitors, coupled enzyme, confirmatory (AID 375).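 Further: 0% = full reaction with vehicle and 100% = no enzyme background.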 The note with it: coupled enzyme assay; at 10 µM, stronger effect = higher value.
One may read the inhibition as the change of the read-out against control, counted positive when it falls. Take `CSc1ncc(Cl)c(C(=O)Nc2ccc(S(=O)(=O)N3CCOCC3)cc2)n1`: the inhibition was 0%. In the case of `Cc1onc(-c2c(Cl)cccc2Cl)c1C(N)=O` it was 0%; in that of `COc1ccc(OC)c(N(CC(=O)N2CCN(c3cc(Cl)ccc3C)CC2)S(C)(=O)=O)c1`, 2%. In the case of `O=C(NC1=NCCS1)c1ccc2c(c1)C(=O)N(Cc1ccco1)C2=O` it was 0%; in that of `CCc1nnc(NC(=O)CSc2nnc(-c3ccc(OC)cc3)n2C)s1`, 0%; in that of `Cc1cc(C(=O)N2CCN(C/C=C/c3ccccc3)CC2)no1`, 0%. For `CCCCN(CCCC)C(=O)CN(C)S(=O)(=O)c1ccc2c(c1)n(C)c(=O)c(=O)n2C`, the inhibition is 5%. Regarding `CCOc1ccc(C2C(C#N)=C(N)Oc3cc(C)n(CCN(C)C)c(=O)c32)cc1OCC` (stereo not given), the inhibition was 0%. Turning to `Cc1ccccc1-c1nc(CN2CCC(C(=O)NCc3cccnc3)CC2)c(C)o1`, the inhibition was 0%. The figure for `c1ccc(-c2nn3nnnc3c3ccccc23)cc1` is 4%. On to `COc1ccc(C(c2sc3nc(C)nn3c2O)N2CCCCC2)cc1` (stereo not given), for which the inhibition was 0%.

For `CC1CCN(S(=O)(=O)c2ccc3[nH]cc(C(=O)NCCN4CCOCC4)c(=O)c3c2)CC1`, the inhibition is 0%.

On to `COc1ccc(OCCN2C(=O)NC(C)(c3ccc(C)cc3)C2=O)cc1` (stereo not given), for which the inhibition is 1%. In the case of `CC(=O)OC(C)C[N+](C)(C)C` (stereo not given) it was 3%; in that of `COc1cc(C(=O)Nc2cccc(-c3nncn3C)c2)cc(OC)c1OC`, 0%. In the case of `CCOc1ccc2nc(Nc3nc4c(c(=O)[nH]3)CCC4)nc(C)c2c1` it was 0%. For `CCOC(=O)c1ccc(COC(=O)c2cc3ccccc3oc2=O)o1`, the inhibition was 0%. In the case of `C=CCn1c(=O)[nH]c2cc(C(=O)N3CCN(c4cc(C)ccc4C)CC3)ccc2c1=O` it was 4%. As for `COc1cccc(C2CC(c3ccc(F)cc3)Nc3nc(N)nn32)c1` (stereo not given), the inhibition is 0%.

As to `C=CCSc1nnc(-c2ccccc2NC(C)=O)c(=O)[nH]1`, the inhibition was 0%. The figure for `Cc1cn2c(-c3ccncc3)nnc2s1` is 0%; for `CCn1cc(C2=NOC(C(=O)Nc3cc(C)nn3-c3ccccc3)C2)c(C)n1` (stereo not given) it is 0%. In the case of `Cc1oc2cc3c(C(=O)OCCN(C)C)c(C)oc3cc2c1C(=O)OCCN(C)C` it was 0%; in that of `COc1ccccc1-n1nnnc1SCc1ccccc1`, 3%. Consider `CCOC(=O)c1ccccc1NC(=O)N1CCn2c(C)ccc2C1CC` (stereo not given), for which the inhibition is 2%. The figure for `CN1CCN(CC(=O)Nc2ccc(Cl)cc2Cl)CC1` is 3%; for `CC(C)CCNC(=O)C(c1ccco1)N(CC1CCCO1)C(=O)Cn1nnc2ccccc21` (stereo not given) it is 0%.

For the compound `O=S(=O)(c1ccc2c(c1)nc1n2CCC1)N1CCOCC1`, the inhibition is 0%. The figure for `Cc1cccc(-n2ncc3c(NCCCn4ccnc4)ncnc32)c1` is 4%; for `CCOC(=O)c1[nH]c(CSc2nnc(-c3ccc(OC)cc3)o2)c(C(=O)OCC)c1C` it is 0%. In the case of `CC(C)NCC(O)COc1ccc(CCOCC2CC2)cc1` (stereo not given) it was 0%.

For `Cc1ccc(C(c2nnnn2CCC(C)C)N2CCN(C)CC2)cc1` (stereo not given), the inhibition is 2%.

`CCCN(CCC)C(=O)CSc1nc2ccccc2c(=O)n1C1CCCC1`: the inhibition is 7%. Regarding `CCCN(Cc1cc2ccc(C)cc2[nH]c1=O)C(=O)c1cccnc1`, the inhibition was 2%.

For `CCOC(=O)CSc1nnc(-c2ccc(NS(=O)(=O)c3ccc(C)cc3)cc2)o1`, the inhibition is 0%.

Regarding `CCCN1CCN(C(=O)Cn2cccc2C(=O)c2ccccc2)CC1`, the inhibition is 0%. Regarding `O=C(c1cc(-c2cccs2)on1)N1CCc2ccccc2C1`, the inhibition is 2%. In the case of `CCOC(=O)c1cc(NC(=O)SCC(=O)O)c(C)nc1C` it was 0%; in that of `O=C1c2ccccc2C(Nc2ccc3c(c2)OCO3)N1Cc1ccc2c(c1)OCO2` (stereo not given), 0%.

Regarding `CCOC(=O)N1CCC(NC(=O)c2cc(C(=O)NC3CCCC3)ccc2CO)CC1`, the inhibition is 1%.

The record behind these values is PubChem BioAssay.
